# Reference: the supplement of paper PMC11417369
# ± gives the standard deviation of the averaged measurements. Whole data set: some 25,000 sequences, median “ln(normalized median fluorescence intensity)” near 7.9, cut for the highest 2% near 11. For the sample, the highest values were picked, then their nearest neighbours and some sequences at random.
# System: PfAP2-I AP2 domain 3 (GST-tagged)
# Test: gcPBM binding intensity (ln(normalized median fluorescence intensity)); higher = stronger DNA binding
# In short: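 GST-fused DNA-binding domains of P. falciparum, expressed in E. coli, were applied at about 25 μg on average for 1 h to an Agilent 4 × 180k array of primer-extended double-stranded 36-bp intergenic genomic probes and negative controls. Binding intensity is the highest Masliner-normalised natural-log median intensity across replicate spots of either probe orientation, measured with Alexa488 anti-GST antibody and a 488 nm scan.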
row,Sequence,gcPBM binding intensity (ln)
1,AAAATAGCTGTATAGAGTACATATAAATAATGTTGT [XGTACX_site5692],7.57 ± 0.58
2,AATTTAATATAATGCACACATAAAAAAAAAAAATTC [CACACA_site1504],11 ± 0.61
3,TTTTCATTTGTGACAGTGCAAAATGTTATATTAAAA [GTGCAC_site9647],9.99 ± 0.3
4,ATCCTGAACAGAATATGTATAAACAGAAGGAAACAA [CACACA_negctrl_site1805],7.92 ± 0.54
5,TTTAGATATATGGTAGTGCATAATAAAAATATAGCC [GTGCAC_site9449],11.1 ± 0.67
6,ACATATATTGTACATACACACCTATATAAATATCCT [CACACA_site7503],8.24 ± 0.54
7,ATTAGTAAATTTATATGTACACATTGTTATTTTATA [XGTACX_site1177],8.13 ± 0.23
8,TTTATATAAATTTAAGTGCAAAATGAACAAGTGAAA,10.1 ± 0.15
9,TAATAAAATATGTACGTGCACATAATTATACTAAAA,10.3 ± 0.18
10,TATGAAAAAATATATACACACATAATAAAGGTATAT [CACACA_site3737],7.73 ± 0.59
11,ATTATATTTATGTTGGTGCATTATACATGAAATTTA,11.5 ± 0.43
12,ATATTTTGTTTTATAGTGCACATGGGCATATATTAA [GTGCAC_site9435],11 ± 0.32
13,ATACAGTTGCATATGGTGCACGAATAATACACCTAT,11 ± 0.25
14,TTTTGTTATTTTTTAGTGCATATAAAGGTTGTTAAG,10.7 ± 0.4
15,ATATAAATACGGTGTGCACACACATAATATATATAT [CACACA_site2271],9.52 ± 0.26
16,ACAAAATTTACAAAATGTACAAAATTTACAAAGTAT [XGTACX_site6463],7.54 ± 0.56
17,GTACACCTATAATATACACACAACAAATATGCACAT [CACACA_site6603],9.64 ± 0.39
18,CCTATCCAGACATATACACACATATCTATTTATATA [CACACA_site5001],8.01 ± 0.57
19,TTCATATATTATTATGCATGTTCATAAATTATCTAA [TGCATGCA_site896],7.88 ± 0.58
20,AATATATATATATGTGCACACATATATAATATGTAT [CACACA_site716],9.2 ± 0.58
21,ATATATATATATTTCGCACACATAATCTTATTAAAT [CACACA_site2579],9.22 ± 0.31
22,TATAATATATGTATATGTACTTATGTTGAGAAACAT [XGTACX_site2117],7.72 ± 0.59

row,Sequence,gcPBM binding intensity (ln)
1,CAATATTATTATATTTGTACACATGCGTATTTTTTA [XGTACX_site4154],7.74 ± 0.47
2,GAATAAAAAAAAAAAAAAATTTATTTTATAATAAAA [CACACA_negctrl_site1514],7.24 ± 0.49
3,TTTTTTTGTTGTTGTTGTACGATATTTTCCTTATCA [XGTACX_site2375],7.93 ± 0.54
4,TATATATTTGTTCACACACACACAAAAAAAAAAAAA [CACACA_site2475],8.08 ± 0.52
5,AAAAAAAAAAAAAATTGTACATTAAATTAAAAGAAA [XGTACX_site8708],7.88 ± 0.28
6,TTATATTATATATATAGTACACATGTAATATTTCAA [XGTACX_site1791],7.76 ± 0.35
7,CTTATAAGAATACTAGTGCACATAATTTAACGAAAA,11 ± 0.59
8,TATTCAATACTTAATGCACACAATAAAAAAAATATG [CACACA_site2467],10.9 ± 0.71
9,GATAATCAGAATGGGGTGCAAAGAAAAAAAAAAAAA,10.7 ± 0.46
10,AATTTAATATAATGCACACATAAAACAAAAACAAAA [CACACA_site529],10.8 ± 0.72
11,TCGAACATTAACATAACACACATATATATATATATA [CACACA_site2900],9.27 ± 0.29
12,AAAAAAAATATACATACATGCATACATAAGTTTCTA [TGCATGCA_site998],7.55 ± 0.73
13,AATTTTTTTTTTTTTTTTTTTTATATATGTGTGTGT [XGTACX_negctrl_site129],7.59 ± 0.28
14,TATTAAATATATATTACATGCAAAAAAAAAAAACAA [TGCATGCA_site705],7.97 ± 0.52
15,TAATAAATGTTATTAGTGCATAATAGATAATATATT,10.8 ± 0.64
16,TATATTTATGTATATGTGCACATAAATTTAAGAATG [GTGCAC_site9512],9.68 ± 0.19
17,AGTGACACCAAAGGGGTGCAATGAAATTAAAAATAT,10.7 ± 0.24
18,ATTTATTTATTGGCACGTACAAATTTGTGTTTTCCA [XGTACX_site6978],8.54 ± 0.53
19,TATAATAATAATTATACATGCATGAATATTTATATG [TGCATGCA_site811],7.67 ± 0.21
20,AATGTAACAACTTTTTGTACTTAAGAAATAATAAAT [XGTACX_site3310],7.64 ± 0.61
21,TTAATATAGGGAAAAAAAAGAAAATCGAAAATGTGT [CACACA_negctrl_site834],8 ± 0.75
22,TTCTTATTTGTACTAGTGCAATAGAAAATAAATAAA [GTGCAC_site9731],10.9 ± 0.49

row,Sequence,gcPBM binding intensity (ln)
1,AAAAAAAAAAAAAGGTGTACATGCAAAATAAATTCT [XGTACX_site4592],8.56 ± 0.35
2,TTTTTTAAAATATAAAATATGTACAAATATGTTGAA [GTGCAC_negctrl_site379],7.97 ± 0.3
3,TTATACCTATATTTAACACACATTTGATAAAGTGCC [CACACA_site6732],7.76 ± 0.61
4,TATATATTAATATTTACACACATGCGCACCCATAAA [CACACA_site2410],9.86 ± 0.57
5,TACAAACACCCATATACACACAAAAAAAAAATAAAA [CACACA_site5421],7.78 ± 0.31
6,CCCTGCCTCTCTTTGGTGCGTTGTAACCCTCGAGGA,10.3 ± 0.33
7,TTGTTATGTTTTATTTGTACGTAGGTTTCTATCAAA [XGTACX_site7636],8.12 ± 0.35
8,TGTGCACGCATATACACACACAAATACAATGATAAA [CACACA_site6656],8.92 ± 0.11
9,TATATATAAATATATGTGCACTTTTTATATTTATAT,11 ± 0.13
10,TTTGAATACTGAATGGTGCAAATTGTTCTCCCCATG,10.9 ± 0.61
11,TGAATTTAGATATATACACACAAAAGTATATACAAT [CACACA_site2804],7.53 ± 0.54
12,AAATATAATAATACATTGCACATATATTATATATAT [TGCATGCA_negctrl_site611],8.53 ± 0.64
13,ATTATGCACCAACACACACACACACCCCTAAAAAAT [CACACA_site2568],11.4 ± 0.79
14,TATTTCTTATTACATACACACATATACATAGATGAC [CACACA_site5729],8 ± 0.55
15,ACCCTATTTATATATACACACACATATATAAATAAA [CACACA_site8980],8.24 ± 0.36
16,TATATTAATAAAGGTACTACACGGAAATGGAAATAT [XGTACX_site7760],8.58 ± 0.67
17,GGGAAACGATTTAATACACACACGTATTATATATAT [CACACA_site1160],8.48 ± 0.59
18,CTTAAATTAATTTGGGTGCATATATTTGTACACATT [GTGCAC_site9948],10.8 ± 0.53
19,GCACACATATAATAATGTACATATATATATTTAAAA [XGTACX_site4561],7.96 ± 0.44
20,ATATATTATATTATATGTACTTAAAAAAGTGCAAAG [XGTACX_site318],8.485 ± 0.035
21,AAAAATAAATATATATGTACACATATGTATACAATA [XGTACX_site4692],7.65 ± 0.38
